Lassa entry inh: qHTS for Inhibitors of binding or entry into cells for Lassa Virus | Lassa virus pseudotype entry inhibition, cell reporter | Potency, µM (top dose mostly 37.9 µM), for inactives: top-dose activity change, negative = inhibition, actives largely listed as inhibitors | 300,000 compounds, 1.2% hits | AID 540256, 2011; calls by dose curve; tested in HEK293 cells; further: potency means the concentration at half of the fitted maximal effect; on the % scale 0 is the no-effect control and ±100 the full control effect; nearly all actives have a fitted effect of over 50% in size
Shiga toxin inh: A qHTS for Small Molecule Inhibitors of Shiga Toxin; AID 2315, 2010; 290,000 compounds, 9.2% hits; inhibition, % at 38.7 µM; Vero cells, Shiga toxin protein synthesis inhibition reporter; in the data active means inhibition mostly above about 28%, no sharp cut-off; inactive means mostly below about 43%; further: 0% is about no effect
CHX counter: Cycloheximide Counterscreen for Small Molecule Inhibitors of Shiga Toxin. cell reporter, cycloheximide protein synthesis inhibition counterscreen. max response, %. 300,000 compounds, 12% hits; in the data active means max response mostly above about 13%, no sharp cut-off; inactive means mostly below about 14%; further: read at 38.3 µM for the half of the compounds with a filed dose; 0% is about no effect
Marburg entry inh: qHTS for inhibitors of binding or entry into cells for Marburg Virus; Potency, µM (titrated, usually from 37.8 µM), inactives show top-dose activity change, negative = inhibition, usual class: inhibitors; 300,000 compounds, 1.8% hits; AID 540276, 2011; Marburg virus pseudotyped entry inhibition, cell reporter; calls by dose curve; tested in HEK293 cells; further: potency means the concentration at half of the fitted maximal effect; on the % scale 0 is the no-effect control and ±100 the full control effect
The depositor's hits bear a star; ? = inconclusive; nt = not tested or not shown; ! = a repeat was not active; [ ] = another dose, or the depositor's remark. Sampled rows, rich in hits. Any-hit rate of the full collection: about 12%.

SMILES	Lassa entry inh	Shiga toxin inh	CHX counter	Marburg entry inh
O=C(N/N=C/c1cccs1)c1[nH]ncc1Br	nt	118*	55*	nt
BrC(=C\c1ccccc1)/C=N/N1CCN(Cc2ccccc2)CC1	-13%	13	22*	1%
CCOc1ccc(-c2c(=O)n(OCC)c3ccccc3[n+]2[O-])cc1	nt	26	24*	nt
O=[N+]([O-])c1ccc(N2CCOCC2)cc1O	-2%[46.1 µM]	-4	1	-1%[46.1 µM]
CCOCCCn1c(=S)[nH]c2cc(C(=O)NCC(OC)OC)ccc2c1=O	6%[46.1 µM]	-5	3	6%[46.1 µM]
COc1cccc(NC(=S)N2CCn3cccc3C2c2cccnc2)c1 (stereo unspecified)	0%	33*	6	0%[46.1 µM]
COc1ccccc1-c1noc(-c2cccnc2)n1	9%	67*	29*	13%
O=C(COC(=O)c1cc(Cl)nc(Cl)c1)Nc1ccc(Cl)c(S(=O)(=O)N2CCOCC2)c1	6%[46.1 µM]	nt	nt	14%[46.1 µM]
Cn1cnnc1SCc1ccc(C(=O)N/N=C(\CCC(=O)O)c2ccc(C(C)(C)C)cc2)cc1	7%	32*	14*	9%
CCOc1ccc(CCNC(=O)c2sc3nc4n(c(=O)c3c2C)CCC4)cc1	nt	-11	7	nt
CC(C)(Oc1ccc(Cl)cc1)C(=O)OCC(=O)NCCc1ccccc1	-11%[46.1 µM]	-13	-1	8%[46.1 µM]
Cc1ccc(C)c(NC(=S)NNC(=O)c2cc3c(s2)CCC(C)C3)c1 (stereo unspecified)	2%	-8	-1	?
c1ccc(-c2nc3cc4ccccc4cc3[nH]2)nc1	2.2µM*	7	1	?
CCOc1ccc(/C=N/NC(=O)CCC(=O)Nc2ccc(F)cc2)cc1	?	14	3	-8%[46.1 µM]
CCN(CC)CCCn1c2c(c(SCC(=O)Nc3ccc4c(c3)OCO4)nc1=O)CCC2	9%	nt	nt	?
O=C1NC(=O)N(Cc2ccco2)C(=O)/C1=C/c1cccn1CCOc1ccccc1Cl	-7%	70*	23*	-2%
S=C(Nc1ccc2nsnc2c1)N1CCCC1	12%	89*	46*	21%[46.1 µM]
CCN(CC(=O)Nc1ccccc1OC)C(=O)CN1C(=O)NC(C)(c2ccccc2)C1=O (stereo unspecified)	7%	nt	nt	15%
CNC(=O)CSc1nc2[nH]ncc2c(=O)[nH]1	nt	6	-6	nt
CC1(C)CN(c2ccc(N3CC(C)(C)C3=O)cc2)C1=O	8%	69*	39*	15%[46.1 µM]
C=CCn1c(O)c2ccc(C(=O)N=NC(=O)c3ccc(F)cc3)cc2c1O	4%	nt	nt	10%[46.1 µM]
CCCCCc1nnc(NC(=O)C2COc3ccccc3O2)s1 (stereo unspecified)	16%	39*	30*	4%[46.1 µM]
O=C1c2ccccc2COc2ccc(O)cc21	23%	64	10	19%
NC(=O)c1ccccc1NC(=O)CCCc1ccccc1	?	nt	20*	?
O=C(c1cnn(-c2nc3ccccc3s2)c1)c1ccccc1O	?	47*	30*	-55%
SMILES	Lassa entry inh	Shiga toxin inh	CHX counter	Marburg entry inh
CN(Cc1ccccc1Cl)C(=O)C1CCC(=O)N(C2CCCCCC2)C1 (stereo unspecified)	nt	18	14*	nt
O=C(Nc1cc(Br)ccc1O)c1cc(-c2ccccc2)on1	nt	27	14*	nt
Cc1ccc(O)c(/C=N/NC(=O)c2[nH]ncc2Br)c1	?	59*	34*	?
CCOC(=O)c1cccc(NC(=O)CCS(=O)(=O)c2ccc3c(c2)CCN3C(=O)CC)c1	0%[46.1 µM]	nt	nt	-15%[46.1 µM]
Cc1noc(C)c1C(=O)Nc1ccc(F)cc1	1%	-12	2	-12%[46.1 µM]
CC1CC=CC2C1C(=O)N(Cc1ccccc1)C2c1ccc(/C=C/c2ccccc2)cc1F (stereo unspecified)	nt	20	8	nt
O=C(CSC1=NCCS1)Nc1ccc2ccccc2c1	-26%	117*	36*	19%[46.1 µM]
Cc1cc(Cl)ccc1NC(=O)CN1C(=O)COc2ccc(S(=O)(=O)N3CCC(C)CC3)cc21	12%[46.1 µM]	nt	nt	nt
CCOc1ccc(/C=C2/C(=O)N(c3ccc(OC)cc3)C(=S)N2CC(=O)OC)cc1OCC	?	12*	30*	-17%
Cc1ccc(-c2ccc(SCC(=O)Nc3ccc4c(c3)OCCO4)nn2)cc1	-11%	22*	28*	17%
COc1ccc(CCc2nnc(CCC(=O)NCCc3ncccc3C)o2)cc1	nt	25	21*	nt
O=C(COC(=O)c1c2c(nc3ccccc13)/C(=C\c1ccco1)CC2)NC1CCCC1	-11%	nt	nt	?
Cc1n[nH]c(C)c1S(=O)(=O)Nc1ccc2c(c1)OCCO2	8%	36*	51*	?
Oc1ccc(-c2n[nH]c(=S)n2-c2ccc3c(c2)OCCO3)cc1	?	59*	37*	8%
Cc1ccc(CNC(=O)C2CC(c3ccc(C(F)(F)F)cc3)=NO2)o1 (stereo unspecified)	nt	-2	-3	nt
Cc1cc(Nc2cccc(C)c2C)n2cnnc2n1	23%[46.1 µM]	nt	nt	1%[46.1 µM]
O=C(Nc1ccc(Oc2cccc3ccccc23)cc1)c1ccco1	?	44	29*	?
COC(=O)C1=C(C)N(C)C(=O)NC1c1cc2c(cc1Br)OCO2 (stereo unspecified)	nt	-7	-2	nt
CCOc1ccc(N2C(=O)/C(=C/c3cc(OC)c(OC)c(OC)c3)N(CC(=O)OC)C2=S)cc1	?	-7	-3	-12%
COc1cc(C)ccc1OCCOc1ccccc1Cl	14%	61*	31*	?
CCCc1ccc(OCC(=O)NNC(=O)c2cccnc2)cc1	1%	-5	-4	3%[46.1 µM]
CC(=O)Nc1cccc(OC(=O)c2ccoc2C)c1	8%	13	9.7*	-3%
CC(C)(C)N1C(=O)c2ccc(C(=O)NCc3ccco3)cc2C1=O	5%	5	16*	-5%
COc1ccc(C(=O)NCCn2ccc3ccccc32)c(OC)c1	?	42	38*	?
CCOc1cccc(C(=O)Nc2ccc(NC(=O)c3cc4ccccc4o3)c(OC)c2)c1	?	2	-2	?
SMILES	Lassa entry inh	Shiga toxin inh	CHX counter	Marburg entry inh
O=C(NC(CSSCC(NC(=O)c1ccccc1)C(=O)O)C(=O)O)c1ccccc1 (stereo unspecified)	nt	-12	-1	nt
CCCOc1ccc([C@@H]2C3CN(C(=O)OCC)CC=C3C(C#N)=C(N)C2(C#N)C#N)cc1OC (stereo partly specified)	10µM*	-2	3	0%
Cc1ccc2oc(=O)c3cc(C(=O)N4CCN(c5ccccc5)CC4)sc3c2c1	-16%[46.1 µM]	nt	nt	11%[46.1 µM]
Cc1cc(N)n2nc(C)c(-c3ccc(Cl)cc3)c2n1	-10%	6	8	?
Cc1ccc(OCc2nc3ccccc3n2CCOc2ccc(Cl)cc2)cc1	-3%[46.1 µM]	nt	nt	?
COc1cc(/C=C2\C(=N)N3N=C(N4CCOCC4)SC3=NC2=O)ccc1OC(=O)c1ccccc1	nt	5	4	nt
CCOc1cccc(CN2CCC(Oc3ccc(C(=O)NCc4ccccn4)cc3)CC2)c1	nt	-12	3	nt

Bioassay records deposited in PubChem BioAssay by National Center for Advancing Translational Sciences (NCATS).
